Assay outcomes: PubChem, National Center for Advancing Translational Sciences (NCATS)
This is a sample that favours compounds with a hit; in the whole collection about 3.3% have one here.
USP1-UAF1 inh: blocks the human USP1/UAF1 deubiquitinase complex | recombinant USP1/UAF1, Ub-Rhodamine cleavage fluorescence | Potency, µM (highest dose often 57.1 µM), most hits filed as inhibitors | 0.23% of 390,000 active | AID 743255; further: nearly all actives have a fitted effect of over 60% in size
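USP1/UAF1 complex at 1 nM was preincubated with compound for 15 min at room temperature, then Ub-Rho substrate (150nM final) was added. Fluorescence (480/540 nm) was read kinetically, 6 reads every 60 seconds.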
USP2a block: inhibitors of human ubiquitin-specific protease USP2a; O75604; USP2 core, Ub-CHOP2 coupled fluorogenic reporter, 485/531; Potency, µM (highest dose often 38.3 µM), hits mostly inhibitors; 0.01% of 330,000 active
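Deubiquitinase activity read as fluorescence (485/531 nm) after Ub-CHOP2 cleavage activates the enterokinase reporter on its substrate; USP2 core 10nM, Ub-CHOP2 and substrate 25nM each, 30min compound preincubation then 60min RT; data normalized to NEM, curves fitted.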
PLK1 PBD inh: blocks phosphopeptide binding to human PLK1 polo-box domain; Plk1 PBD binding of FITC phosphopeptide, fluorescence polarization; Potency, µM, usual class: inhibitors; 2.8% of 360,000 active; P53350; further: series mostly up to about 57 µM; nearly all actives have a fitted effect of over 65% in size
WRN helicase inh: inhibitors of human WRN helicase. 0.46% of 360,000 active. Potency, µM (series often up to 114 µM), usual class: inhibitors. WRN helicase unwinding, fluorescent forked duplex, kinetic. Q14191; further: nearly all actives have a fitted effect of over 55% in size
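Primary qHTS, 1536-well format. 20 nM WRN + compound, 15 min RT; start with 100 nM forked fluorophore/quencher duplex, 2 mM ATP (final); kinetic read ex 525/em 598 nm.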
PI5P4Ka inh: PI5P4K alpha (human) kinase inhibition; PI5P4Kalpha enzyme, ADP-Glo luminescence, 60 min; stronger effect = lower value; max response, %; 1.2% of 330,000 active; AID 652105; active means max response of -50% or lower; inconclusive means between -30% and -50%; inactive means -30% or higher; further: value at the top dose of about 77 µM
Target sequence (P48426 whole entry, looked up): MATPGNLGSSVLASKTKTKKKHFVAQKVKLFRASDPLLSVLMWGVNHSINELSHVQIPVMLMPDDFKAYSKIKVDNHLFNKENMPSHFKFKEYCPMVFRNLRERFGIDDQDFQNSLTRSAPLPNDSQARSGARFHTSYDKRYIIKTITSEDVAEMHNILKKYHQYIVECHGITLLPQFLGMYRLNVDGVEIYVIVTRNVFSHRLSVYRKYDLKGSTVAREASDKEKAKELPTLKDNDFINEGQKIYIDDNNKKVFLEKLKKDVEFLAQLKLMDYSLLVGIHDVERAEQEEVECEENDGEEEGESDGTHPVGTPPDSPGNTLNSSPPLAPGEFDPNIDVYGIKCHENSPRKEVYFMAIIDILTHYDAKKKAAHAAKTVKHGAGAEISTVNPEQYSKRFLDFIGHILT
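PI5P4Kalpha ADP-Glo assay; 5 microM ATP final; 60 min RT reaction; HEPES pH 7.4/EGTA/CHAPS, 5% DMSO; controls lacking substrate or enzyme; luminescent end-point.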
A number is an active result; – = inactive; ? = inconclusive; · = no result shown. Unless noted, the call rests on the fitted dose curve; in most records, active means well fitted curve in the direction sought with a large enough effect; inconclusive means small, poorly fitted or top-dose-only effect, or another doubt; inactive means no such curve, though single readings can be large; an effect the other way counts as inactive or inconclusive.

SMILES	USP1-UAF1 inh	USP2a block	PLK1 PBD inh	WRN helicase inh	PI5P4Ka inh
CC(C)C[C@H]1COc2cc(N3CCN(C)CC3)ccc2S(=O)(=O)N1	·	·	–	–	–
CCOC(=O)[C@]12Cc3c(cc(OC)c(OC)c3OC)[C@H]1N(C1CCCCC1)C(=O)c1ccccc12	·	·	9.5µM	–	–
O=C(O)c1ccc([N+](=O)[O-])c([N+](=O)[O-])c1	–	·	–	–	-50
COc1cc2[nH]c(C(=O)N3CCC4(CC3)OCCO4)cc2c(OC)c1OC	–	–	–	–	–
CCOC(=O)[C@]12Cc3cc(C)ccc3[C@H]1N(C1CCCCC1)C(=O)c1ccccc12	·	·	2.7µM	–	–
CCCCCN1C(=O)c2ccccc2[C@@]2(C(=O)OCC)Cc3cc(Cl)ccc3[C@@H]12	·	·	?	–	–
CC(C)(C)N1C(=O)NC(=O)/C(=C\c2ccc3c(c2)CCN3CCCCl)C1=O	?	–	?	–	?
CCCCN1C(=O)NC(=O)/C(=C/c2cnc(SC)nc2)C1=O	–	–	8.4µM	40µM	-85
O=C1NC(=O)C(Nc2ccc(Cl)c(Cl)c2)C(=O)N1	?	·	–	–	–
COc1ccc(C)cc1NC(=O)N(Cc1ccc2c(c1)OCO2)C1CCN(Cc2ccccc2)CC1	–	·	·	·	·
O=C(COc1ccc(Br)cc1)Nc1ccc(Cl)cc1C(=O)c1ccccc1	–	·	·	·	·
COc1ccc(OC)c(C2C(C#N)=C(N)Oc3c2c(C)nn3-c2ccc(C)cc2)c1 (configuration not stated)	–	–	30µM	–	–
C=CCN1C(=O)/C(=C/c2ccc3c(c2)CCCN3CCC)C(=O)NC1=S	–	–	–	56µM	?
CCOC(=O)[C@]12Cc3cc(C)ccc3[C@H]1N(CCC(=O)OC)C(=O)c1ccccc12	·	·	8.4µM	–	–
Cc1ccc(-n2c(C)cc(/C=C3/C(=O)NC(=O)N(C)C3=O)c2C)cc1	–	–	–	–	–
Cc1ccc(C(O)(C(=O)OC(C)C)C(O)c2ccc(F)cc2)cc1 (configuration not stated)	·	·	–	–	–
CCOC(=O)[C@]12Cc3cc4c(cc3[C@H]1N(Cc1ccccc1)C(=O)c1ccccc12)OCO4	–	·	–	–	–
Cc1ccc2nc(NC(=O)c3cccn(Cc4ccc(Cl)cc4)c3=O)sc2c1	–	·	·	·	·
CCCCCC1(C(C)C)C(=O)NC(=S)NC1=O	–	·	–	–	–
CCOC(=O)[C@]12Cc3ccc(C)cc3[C@H]1N(C1CCCCC1)C(=O)c1cc(OC)ccc12	·	·	4.2µM	–	–
COc1ccc(OCC(=O)N2CCN(CCc3ccccn3)CC2)cc1	–	·	·	·	·
CCOC(=O)c1c(-n2c(C)cc(/C=C3\C(=O)NC(=O)N(C)C3=O)c2C)sc2c1CCCC2	–	–	2.7µM	–	·
O=C(Nc1ccc(Br)cc1C(=O)O)c1ccc2c(c1)C(=O)N(Cc1ccccc1)C2=O	–	–	?	?	-74
CCc1nc(SC)ncc1C(=O)Nc1ccc(Cl)cc1C(=O)c1ccccc1	–	·	·	·	·
CSc1ncc(/C=C2/C(=O)NC(=O)N(C3CCCCC3)C2=O)cn1	–	–	11µM	?	-57
SMILES	USP1-UAF1 inh	USP2a block	PLK1 PBD inh	WRN helicase inh	PI5P4Ka inh
O=C(CSc1ccccn1)Nc1cccc2ccccc12	–	–	21µM	–	–
CC(C)C[C@H]1C(=O)N2CCC[C@H]2[C@]2(O)O[C@](NC(=O)[C@@H]3C=C4c5cccc6[nH]cc(c56)C[C@H]4N(C)C3)(C(C)C)C(=O)N12	18µM	?	?	–	?
CN1C[C@H](C(=O)NC2(C)OC3(O)[C@@H]4CCCN4C(=O)[C@H](Cc4ccccc4)N3C2=O)CC2c3cccc4[nH]cc(c34)C[C@H]21 (some centres not stated)	–	·	–	–	–
O=C1NC(=S)NC(=O)C1Nc1ccc(Cl)cc1	–	·	3µM	?	–
O=P(/C=C1\OCc2ccccc21)(Oc1ccccc1)Oc1ccccc1	·	·	–	–	–
CC(C)(C)c1ccc(/C=C2\Oc3cc(OC(=O)N4CCOCC4)ccc3C2=O)cc1	–	–	–	?	–
CC(=O)N(C)C1=Nc2ccc(Cl)cc2C(c2ccccc2)=[N+]([O-])C1	?	·	–	–	–
CCCc1nc(SC)ncc1C(=O)Nc1ccc(Cl)cc1C(=O)c1ccccc1	–	·	·	·	·
Cc1ccc(/C=C2\C(=O)NC(=O)N(CCc3ccc(F)cc3)C2=O)s1	–	–	0.27µM	–	?
CCOC(=O)[C@]12Cc3ccc(C)cc3[C@H]1N(C1CCCCC1)C(=O)c1ccccc12	·	·	3µM	–	–
Cc1nn(-c2ccccc2)c(Cl)c1C1C(C#N)=C(N)Oc2c1c(=O)oc1ccccc21 (configuration not stated)	–	–	–	–	–
Cc1ccc(/C=C2\C(=O)NC(=O)N(CCc3ccc(F)cc3)C2=O)o1	–	–	0.95µM	–	-53
O=c1c2ccccc2nc(/C=C/c2ccccc2F)n1-c1cccc(O)c1	–	·	·	·	·
CCN1C(=O)/C(=C\c2ccc([N+](=O)[O-])s2)C(=O)NC1=S	·	–	·	·	·
Cc1ccc(/C=C2/C(=O)NC(=O)N(CCc3ccc(F)cc3)C2=O)s1	–	–	0.95µM	–	?
CCCCN1C(=O)/C(=C/c2ccc(N3CCCCCC3)cc2)C(=O)NC1=S	·	–	·	·	·
Cc1ccc(/C=C2/C(=O)NC(=O)N(CC3CCCO3)C2=O)s1 (configuration not stated)	–	–	6µM	–	?
CCOC(=O)[C@]12Cc3cc(Cl)ccc3[C@H]1N(Cc1ccccc1)C(=O)c1ccccc12	–	·	–	–	–
COc1ccc(NC2=NC(C)(C)CS2)cc1	–	–	21µM	–	–
C=CCN1C(=O)/C(=C/c2ccc(Br)s2)C(=O)NC1=S	?	–	1.3µM	56µM	-94
Cc1cc(/C=C2\C(=O)NC(=O)N(c3ccc(Cl)cc3)C2=O)c(C)n1-c1sc2c(c1C#N)CCCC2	?	–	1.2µM	?	-57
Cc1cccc(C2CC(=O)Oc3c2c(=O)oc2ccccc32)c1 (configuration not stated)	–	·	·	·	·
Cc1nn(-c2ccccc2)c2c1C(c1ccc(F)cc1F)C(C#N)=C(N)O2 (configuration not stated)	–	–	21µM	–	·
CCOC(=O)[C@]12Cc3ccccc3[C@H]1N(Cc1ccccc1)C(=O)c1cc(F)c(F)cc12	·	·	?	–	–
Cc1ccc(CNCCc2ccc(F)cc2)s1	–	–	–	–	–
O=C(CN1CCOCC1)Nc1ccc(Br)cc1C(=O)c1ccccc1	?	–	–	–	·
CCOC(=O)[C@]12Cc3cc(Cl)ccc3[C@H]1N(C1CCCCC1)C(=O)c1cc(OC)ccc12	·	·	2.1µM	–	?
COc1ccccc1CNC(=O)C(NS(=O)(=O)c1ccc2c(c1)oc(=O)n2C)C(C)C (configuration not stated)	?	–	–	–	–
CN1C(=O)/C(=C/c2ccc(Cl)s2)C(=O)NC1=S	–	–	1.5µM	14µM	-80
